Out of some 53,000 sequences screened, about 3,700 (7%) were called active.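 How the source made its calls: active means gene knockdowns whose robust z-score for IL-1 alpha signal is at least 2 or at most -2, so actives lie on both sides; inactive means the rest.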 The entries come from a sample that favours actives as a whole.

This passage reports z-score results from PubChem BioAssay AID1508600 (Functional Genomics Laboratory (NCATS/FGL), 2020).

This experiment in a line: Components of the Cytosolic LPS Sensing Pathway: Gene Identification via Genome-wide siRNA Screen.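 Further: robust z of the log signal after scaling to non-targeting control siRNA wells of the plate.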 The settings on record: RAW264.7 macrophages, IL-1a HTRF, actives lie on both sides, screened at 100 nM (by protocol), cells primed 5 h with Pam3CSK4 first. The method, boiled down: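 RAW264.7; siRNA 100 nM final, RNAiMAX, 48h 37 degrees C; Pam3CSK4 5 h; LipidA + TransIT-TKO 24 h; IL-1a HTRF; CellTiter-Glo viability; robust z vs negative-control median.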
Consider GGUGAAUGUAUAAGUUAUGTT against Icam1, for which the z-score is 1 (inactive).

Turning to CCUUAAUCGCAUCAAAUUATT against Slc1a3, the z-score is 2.35 (active).

On to GGAUCUCUUUUUUCACAUGTT against Kcne2, for which the z-score is 0.605 (inactive).

For the sequence CCUACUAUACAAUUCUGCUTT against Clns1a, the z-score is 0.556 (inactive).

As to GGGAGCAUUUCCUUAUACUTT against Tpmt, the z-score is 0.67 (inactive).

Consider GGCCACCUUCUUUGAGGUATT against Snai1, for which the z-score was 1.11 (inactive).

In the case of GGGACAUUAUGCUUAUGACTT against Srsf7, the z-score was -0.513 (inactive).

With GGUCUUUAGCAAAUUGUUCTT against Lrrc6, the z-score is 2.02 (active).

Turning to GGACUGAUUGUUUUAUGCUTT against Gdap10, the z-score is -1.06 (inactive).

Regarding GGACAUGAUGAUGAUGAUGTT against Gldn, the z-score is -1.8 (inactive).

As to GGAUGGAGACCUCUCCUUUTT against Guca2a, the z-score is 1.36 (inactive).

With GGCUUUCUUUGCCAUGACCTT against Copg1, the z-score was -2.93 (active).

On to GCUUCUCUACACCACAGACTT against Olfr796, for which the z-score was -0.0426 (inactive).

In the case of GGAAUUUGAGAUUGAAUGUTT against Katnbl1, the z-score is 0.478 (inactive).

As to GGCAUUGACAUCAUGUACUTT against Agxt, the z-score was 1.1 (inactive).

For the sequence GGUUUUCCCACAUGUCAGATT against Zmat5, the z-score was 0.805 (inactive).

With GGAGACUGUGGAUUUAAUUTT against Sult1a1, the z-score was 2.07 (active).

Turning to GCCUUUGAUAAAAGUCCGGTT against Saxo2, the z-score was -0.93 (inactive).

As to GGAAGUAUUUGAUCAUGGATT against Smarca5, the z-score was -0.465 (inactive).

Regarding GCAGUAAAUGUCCCAUCCGTT against Caskin1, the z-score was -1.28 (inactive).

In the case of GGAGAGGAGACACAUCAGUTT against Gnpat, the z-score is -0.067 (inactive).

As to GCGCCUUAACCAAGAAGUUTT against Cox18, the z-score is 2.84 (active).

Take CGUGGUGCCUUUGAAUCUGTT against 9530056K15Rik: the z-score was 1.2 (inactive).

Regarding GCUGCACGAUCGGAAUGGUTT against Ssh1, the z-score was -0.678 (inactive).

Regarding CCAACAUCUCUGUAUACUGTT against Olfr8, the z-score was 0.178 (inactive).

In the case of GGCCUAUCUGACCUACACCTT against Wnt8a, the z-score is -0.271 (inactive).

With GUUCCCUGCCUGGCAGAAUTT against Foxd2, the z-score is 3.8 (active).

As for GCAUAAGCGAAGAAGAAGUTT against Clk2, the z-score is 0.0795 (inactive).

On to GGAGACUUUCCAUUUGAAGTT against Fnbp1l, for which the z-score was -0.188 (inactive).

As to GUGAACAACAUCCAAGCGATT against Dhrs7c, the z-score was 0.183 (inactive).

Consider GCAAAUGCACACUCUAGGATT against Ptprn2, for which the z-score is -0.0741 (inactive).

For GGUCUUGGAGGAUCCCAAUTT against Tex13a, the z-score was -1.55 (inactive).

As to GCACCAAAAUACACGAAAGTT against Ptpdc1, the z-score is -1.11 (inactive).

Consider GGGACCAGAGGAAACAGAATT against Tnfsf13b, for which the z-score was -2.21 (active).

As to GGCCAGGAGAAGAUUGAACTT against Ccdc42, the z-score is 0.00447 (inactive).

Take GGAGUUUGAACAAGAAAUATT against Prss12: the z-score was 1.11 (inactive).

As to GGUAACUGGGAAUUGUGUUTT against Vti1a, the z-score was 0.812 (inactive).

Regarding GGAUCUGAGUGCUCUACUGTT against Kctd20, the z-score was 2.08 (active).

Consider GCUAUUUUGGGACGAGUCATT against Col13a1, for which the z-score was -0.7 (inactive).

As for CCUGCUUAUUUAUGUACGATT against Tob2, the z-score is 1.27 (inactive).

For GCUCUUUGGUCGAGAACCATT against Mup5, the z-score was -2.42 (active).

As for GCAGCUACUACACCAACCATT against Dlx2, the z-score was -2.46 (active).

Turning to GUUCACACACGAAUUUGACTT against H2-Oa, the z-score was -2.32 (active).

As to GCCUUAACUAUGUUGUCUATT against Mgst1, the z-score is 0.893 (inactive).

For the sequence GGUUUUCUAGUUUGAGUUUTT against Atp1b2, the z-score is 1.29 (inactive).

Turning to GGUGGCAUUAAGGAAAUCATT against Olfr147, the z-score was -0.0185 (inactive).

For the sequence GGAAAGGAAUCCAAAAAUCTT against Lias, the z-score is -0.42 (inactive).

In the case of GCCGGAACAUCCAGAAUAGTT against Cpeb2, the z-score was -0.644 (inactive).

For “GGUCCUAAAAUUUCCUCUUTT against Prdx3”, the z-score is 0.854 (inactive).

For GGAGCACUAUGAUGAGUUCTT against U2af1, the z-score is -0.452 (inactive).

With GGAUGUGGCUGCUUUGAAGTT against Mettl27, the z-score was -1.38 (inactive).

Consider “GAAAAGUGCACCAUCAGCCTT against Ly6g5b”, for which the z-score was -2.27 (active).

Turning to GCCACAUAAGGUUGUUCCCTT against Gamt, the z-score is 2.9 (active).

Turning to CCACCCUGUGAAAAAGUCATT against Ccr3, the z-score was -1.08 (inactive).

Turning to GGAACCAUGAAAUAAAUGUTT against Acad8, the z-score was 0.684 (inactive).

With CCGGAGUUAUACCGUAAGATT against Plaur, the z-score was -0.671 (inactive).

For the sequence GGUGCAUUCCUUGUGAAUGTT against Ctbp2, the z-score was 0.141 (inactive).

On to GGAAGGAAGCAGAGAGUUATT against Ndel1, for which the z-score was 2.92 (active).

In the case of GGGAAGCAGAAAUGAGAAATT against Pdcd5, the z-score was 0.135 (inactive).

As for GGUGGAUUAAGUCUCAAAATT against Pcdhb22, the z-score was 0.592 (inactive).

As to GCGGAACUGACUUUCCUGATT against Rhot2, the z-score was 0.443 (inactive).

Take GGCUUUCAAGCUAACUGAUTT against Sf3b2: the z-score was -2.39 (active).

In the case of GGUUCUUAUCUCUAUUCAGTT against Olfr1270, the z-score is 0.432 (inactive).

Regarding GGCCUACUUCCUACUCAAATT against Tbx10, the z-score was -1.85 (inactive).

Consider CCUGUAACCUUGCUUAAUGTT against Hoxc6, for which the z-score was 0.0208 (inactive).

Take GCGGUAUGGCAUGGUACAUTT against LTO1: the z-score is -0.855 (inactive).

In the case of GGGAAAAUUUCCUCUGACUTT against Chia1, the z-score is -2.03 (active).

In the case of GGCUUCUUCACUGAAAUUCTT against 1700074P13Rik, the z-score was -1.1 (inactive).

For the sequence GCUCUAACGUAUGAUGCCATT against Nde1, the z-score is 0.206 (inactive).
